PubChem BioAssay AID686978 (National Center for Advancing Translational Sciences (NCATS), 2013)
In all, about 420,000 compounds went through this assay and about 64,000 (15%) were called active. Not shown: some 27% with an inconclusive outcome. The list is a sample of the results. Unmarked numbers belong to inactive results. Calls come from the whole dose curve; as a rule, active = well fitted inhibition curve with a large enough effect; inconclusive = small, poorly fitted or top-dose-only effect; inactive = flat fitted curve, though single readings scatter.

Assay: qHTS for Inhibitors of human tyrosyl-DNA phosphodiesterase 1 (TDP1): qHTS in cells in absence of CPT; note: nearly all actives have a fitted effect of over 55% in size
Settings: DT40 Tdp1-/- hTDP1 cells, no CPT, ATP luminescence, 48 h; activity change, negative = growth inhibition: at 46.2 µM (top of the series)
Procedure, shortened: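 Growth of hTDP1-complemented DT40 Tdp1-knockout cells is measured by ATP luminescence after at least 48 hr compound exposure at 37 °C, with DMSO substituting for the 20 nM CPT used in the parallel screen.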
% is set by controls: 0 for no effect and ±100 for the full control effect; potency is the fitted concentration of half-maximal effect.

| SMILES | Potency | activity change, negative = growth inhibition |
| --- | --- | --- |
| COc1ccccc1NS(=O)(=O)c1ccc(C)c(C(=O)NCC(c2ccco2)N(C)C)c1 (stereo unspecified) |  | 6.61% |
| S=c1[nH]nc(Nc2ccccc2)s1 |  | -28.6% |
| CC1CCN(C(=O)CN(c2ccc(Oc3ccccc3)cc2)S(C)(=O)=O)CC1 | 13 µM (active) |  |
| O=C(CSc1ccccc1F)NC1CCS(=O)(=O)C1 (stereo unspecified) |  | 4.81% |
| CNC(=O)C1CN(C(=O)c2cccc(S(=O)(=O)N3CCc4ccccc43)c2)c2ccccc2O1 (stereo unspecified) | 5.8 µM (active) |  |
| CN(C)/N=C/c1cn(-c2ccccc2)nc1-c1cccnc1 |  | -26.2% |
| CC(=O)Nc1c(C)nn(-c2ccccc2)c1N1CCC(C(=O)Nc2cc(Cl)ccc2C)CC1 |  | -0.851% |
| CCNC(=O)COC(=O)CCNC(=O)c1cccc(C)c1 |  | -4.54% |
| CC1CN(C2CCN(C(=O)COc3ccccc3)CC2)CC(C)O1 (stereo unspecified) |  | -11.5% |
| CCNC(=O)COc1cc(C)c(Br)c(C)c1 |  | 1.43% |
| COc1ccc(CCNC(=O)CC2SC(=Nc3cc(C)cc(C)c3)NC2=O)cc1OC (stereo unspecified) |  | -23.3% |
| O=C(COc1ccc(S(=O)(=O)Nc2cccc(C(F)(F)F)c2)cc1)N1CCOCC1 |  | -13.8% |
| O=C(CN1CCN(c2nc(-c3ccccc3)cs2)CC1)NCc1ccc2c(c1)OCO2 |  | -25.4% |
| CCCn1c(SCC(N)=O)nnc1C(C)C |  | -8.78% |
| O=C(Nc1ccc(C(=O)O)cc1)/C(=C/c1ccc([N+](=O)[O-])cc1)NC(=O)c1ccccc1 |  | -11.3% |
| C/C=C/NNC(=O)Cc1ccc(OC)cc1 | 5.62 µM (active) |  |
| CCN(CC)C(=O)Cn1cc(S(=O)(=O)CC(=O)NCc2ccc3c(c2)OCO3)c2ccccc21 |  | -2.15% |
| COc1cc(Nc2nc(-c3ccc(OC)c(OC)c3)nc3ccccc23)cc(OC)c1 | 2.06 µM (active) |  |
| COc1ccc(CCN2C(=O)C3CC=C(C)CC3C2=O)cc1OC (stereo unspecified) |  | -29.3% |
| CCn1c(O)c2ccc(C(=O)N=NC(=O)c3cccnc3)cc2c1O |  | -4.25% |
| Cc1ccnc(NC(=O)c2ccc(Cl)c([N+](=O)[O-])c2)c1 |  | -16.4% |
| COc1ccc(-c2c(NC(=O)c3ccco3)oc3ccc(Cl)cc3c2=O)cc1 |  | -0.195% |

| SMILES | Potency | activity change, negative = growth inhibition |
| --- | --- | --- |
| COc1ccc2nc(N3CCCC(O)C3)c(C#N)cc2c1 (stereo unspecified) |  | -24.3% |
| CNC(=S)N1N=C(c2ccccc2)CC1c1ccc(Br)cc1 (stereo unspecified) |  | -23% |
| O=C(CC1Oc2ccccc2NC1=O)NCCCN1CCN(Cc2ccccc2)CC1 (stereo unspecified) |  | 0.2% |
| CC(=O)N1CCN(CC(=O)Nc2ccc(C)c(F)c2)CC1 |  | 26% |
| NC(=O)c1ccc(Nc2ccc3nonc3c2[N+](=O)[O-])cc1 |  | -0.787% |
| Cc1ccc(OC(=O)CSc2nnc(-c3cccs3)o2)cc1 |  | 2.81% |
| CC(=O)N1c2ccc(S(=O)(=O)N3CCCC(C(=O)Nc4cccc(Cl)c4)C3)cc2CC1C (stereo unspecified) | 20.6 µM (active) |  |
| CSCC[C@H](NC(=O)NCCc1ccc(F)cc1)C(=O)O |  | -4.91% |
| CCOC(=O)CSc1nnc(NC(=O)c2cccc(S(=O)(=O)N3CCCCC3)c2)s1 |  | -1.98% |
| COC(=O)c1ccc(OC)c(Cn2c(=O)n(Cc3ccccc3)c(=O)c3c2c2cc(OC)ccc2n3C)c1 |  | 12.5% |
| Clc1ccc(Cn2ncc3c(NCc4cccnc4)ncnc32)cc1 | 20.6 µM (active) |  |
| O=C(Oc1ccc(Br)cc1)c1cccnc1 |  | -13.7% |
| Cc1ccccc1C1=N/C(=C/c2cccnc2)C(=O)O1 |  | -15.2% |
| C/C(=N\NC(=O)Cc1ccc(Cl)cc1)c1ccccn1 | 2.31 µM (active) |  |
| COCCCNC(=O)CSc1nc2ccc(N3CCOCC3)cc2c(=O)n1CCc1ccccc1 |  | -18.2% |
| COc1cc(NC(=S)NCc2ccco2)c(OC)cc1Cl |  | -6.81% |
| COc1ccccc1CNC(=O)c1ccc(NC(=O)N2CC(C)Sc3ccccc32)cc1 (stereo unspecified) | 23.1 µM (active) |  |
| CC(C)C[C@H](NC(=O)[C@@H]1O[C@H]1C(=O)O)C(=O)NCCCCN=C(N)N |  | 7.11% |
| CC(C)OCCCNC(=O)CNC(=O)c1cccs1 |  | -7.96% |
| COc1ccc(CCNC(=O)COC(=O)/C=C/c2cccs2)cc1OC |  | -1.02% |
| CCOC(=O)C1(Cc2ccccc2C)CCCN(S(C)(=O)=O)C1 (stereo unspecified) |  | 10.4% |
| O=C(Nc1ccc(F)cc1)C(=O)c1cn(CC(=O)N2CCOCC2)c2ccccc12 |  | 2.69% |

| SMILES | Potency | activity change, negative = growth inhibition |
| --- | --- | --- |
| O=C(NCCc1ccc(Cl)cc1)C1CC(=O)N(C2CCCCC2)C1 (stereo unspecified) |  | -11.3% |
| CN(C)c1cccc(C(=O)N2CCC(n3nccc3NC(=O)C3CCOC3)CC2)c1 (stereo unspecified) |  | 1.6% |
| CCOC(=O)c1ccc(NC(=S)N2CCN(c3ccccn3)CC2)cc1 |  | -3.2% |
| COc1cc(C2C(C(=O)OCCC#N)=C(C)NC3=C2S(=O)(=O)c2ccccc23)cc(OC)c1OC (stereo unspecified) |  | 18.7% |
| Cc1noc(C)c1NC(=O)N(C)C[C@@H]1Oc2cc(Br)ccc2S(=O)(=O)N([C@@H](C)CO)C[C@H]1C |  | -2.38% |
| COc1cccc(NC(=O)c2csnn2)c1 |  | -9.53% |
| COc1cc(OC)c(N2CC(C(=O)Nc3cc(Cl)ccc3N3CCOCC3)CC2=O)cc1Cl (stereo unspecified) | 3.66 µM (active) |  |
| Cc1nc(SCC(=O)Nc2ccc(C(=O)O)cc2)n[nH]1 |  | -3.23% |
| CC1=NNC(=O)C1CCC(=O)N/N=C(\C)c1ccc(Cl)cc1 (stereo unspecified) |  | -2.58% |
| CCN(c1ccccc1)S(=O)(=O)c1cc2c(cc1C)n(C)c(=O)c(=O)n2C |  | -14.4% |
| COc1cc(OC)c(N(C)C(=O)c2cc3c(=O)oc4ccccc4c3s2)cc1Cl |  | -0.861% |
| COc1ccc(NC(=O)c2ccc(OC)cc2)cc1 |  | -7.09% |
| CC(=O)c1ccc(OC(=O)N2CCOCC2)cc1 |  | -11.9% |
| COc1ccc(OC)c(-c2noc(N3CCN(c4cc(Cl)ccc4C)CC3)n2)c1 | 25.9 µM (active) |  |
| CCCCCn1c(=O)[nH]c2cc(C(=O)Nc3cc(C)cc(C)c3)ccc2c1=O | 4.61 µM (active) |  |
| COC(=O)CSc1snnc1-c1ccc(Cl)c(Cl)c1 |  | 1.97% |
| CCCn1nc(C(=O)Nc2ccc3nc(C)sc3c2)c2ccccc2c1=O | 18.4 µM (active) |  |
| O=C1C2C3C=CC(C4CC34)C2C(=O)N1/N=C/c1ccc(-c2ccccc2[N+](=O)[O-])o1 (stereo unspecified) | 18.4 µM (active) |  |
| CC(C)(C)NS(=O)(=O)CC12CCC(CC1=O)C2(C)C (stereo unspecified) |  | 8.13% |
| COc1ccc(/C=C/c2noc(-c3ccccc3O)n2)cc1OC |  | -20.9% |
| O=C(NCc1cccnc1)c1nc(-c2cccs2)no1 |  | -5.14% |
| O=C(Nc1nsc(-c2ccccc2)n1)c1ccncc1 |  | -26.7% |
